# Laboratory results reported in PubChem BioAssay (NCI).
# About 83,000 compounds went through this panel and 20% of them were active in at least one assay; those are over-represented in the sample as a whole.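 The endpoint reported here, percent growth, reads 100 for growth as untreated, 0 for no net growth and -100 for all cells dead.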 A number with no mark means an inactive call. The source made the active and inactive calls. How the source made its calls: active means growth percent below 10; inactive means the rest.
# Tested on: HL-60(TB) leukemia
# Experiment: NCI-60 one-dose screen, 48 h (100 = growth as untreated, 0 = no growth, -100 = all killed)
# Settings: 10 µM unless noted
row,SMILES,growth
1,O=S(=O)(NCCNc1cc(-c2c(-c3cccc(O)c3)nc3sccn23)ccn1)c1ccc(Cl)cc1,84.3%
2,COc1cc(OC)c(/C=C/C(=O)c2c(N)cc(OC)cc2OC)c(OC)c1,12.7%
3,CCO/C=N/NC(=O)c1ccncc1,102%
4,CNC(=O)c1cc(Oc2ccc3nc(NC(=O)NC(C)C)sc3c2)ccn1,47.8%
5,Cc1ccc(C(=O)c2sc3nc4c(cc3c2N)CCCC4)c(C)c1,-3.28% (active)
6,c1ccc(-c2n(Cc3ccc4ccccc4n3)c3ccccc3[n+]2Cc2ccc3ccccc3n2)cc1,-54% (active)
